Mtb BioA inh: blocks M. tuberculosis BioA enzyme activity; purified M. tuberculosis BioA enzyme, plate reader; inhibition, % at 9.99 µM; hit rate 0.096% among 360,000; in the data active = inhibition above about 40%
SSB-PriA inh: blocks PriA binding to SSB C-terminal tail | AlphaScreen SSBct-PriA binding, biotinylated peptide | inhibition, % at 33 µM | hit rate 0.6% among 430,000 | AID 1272365; in the data active = inhibition mostly above about 37%, no sharp cut-off; inactive = mostly below about 20%
FadD28 binding: inhibitors of Mycobacterium tuberculosis FadD28 bisubstrate binding; hit rate 0.22% among 360,000; inhibition, % at 12.5 µM; FadD28 bisubstrate probe binding, fluorescence polarization; in the data active = inhibition above about 8.5%, passing the limit was not always enough
TcdB GH inh: blocks C. difficile toxin B glycohydrolase activity | TcdB glycohydrolase enzymatic assay, plate reader | hit rate 0.24% among 350,000 | inhibition, % at 9.99 µM | P18177; in the data active = inhibition above about 10%
Target sequence (P18177 whole entry, looked up): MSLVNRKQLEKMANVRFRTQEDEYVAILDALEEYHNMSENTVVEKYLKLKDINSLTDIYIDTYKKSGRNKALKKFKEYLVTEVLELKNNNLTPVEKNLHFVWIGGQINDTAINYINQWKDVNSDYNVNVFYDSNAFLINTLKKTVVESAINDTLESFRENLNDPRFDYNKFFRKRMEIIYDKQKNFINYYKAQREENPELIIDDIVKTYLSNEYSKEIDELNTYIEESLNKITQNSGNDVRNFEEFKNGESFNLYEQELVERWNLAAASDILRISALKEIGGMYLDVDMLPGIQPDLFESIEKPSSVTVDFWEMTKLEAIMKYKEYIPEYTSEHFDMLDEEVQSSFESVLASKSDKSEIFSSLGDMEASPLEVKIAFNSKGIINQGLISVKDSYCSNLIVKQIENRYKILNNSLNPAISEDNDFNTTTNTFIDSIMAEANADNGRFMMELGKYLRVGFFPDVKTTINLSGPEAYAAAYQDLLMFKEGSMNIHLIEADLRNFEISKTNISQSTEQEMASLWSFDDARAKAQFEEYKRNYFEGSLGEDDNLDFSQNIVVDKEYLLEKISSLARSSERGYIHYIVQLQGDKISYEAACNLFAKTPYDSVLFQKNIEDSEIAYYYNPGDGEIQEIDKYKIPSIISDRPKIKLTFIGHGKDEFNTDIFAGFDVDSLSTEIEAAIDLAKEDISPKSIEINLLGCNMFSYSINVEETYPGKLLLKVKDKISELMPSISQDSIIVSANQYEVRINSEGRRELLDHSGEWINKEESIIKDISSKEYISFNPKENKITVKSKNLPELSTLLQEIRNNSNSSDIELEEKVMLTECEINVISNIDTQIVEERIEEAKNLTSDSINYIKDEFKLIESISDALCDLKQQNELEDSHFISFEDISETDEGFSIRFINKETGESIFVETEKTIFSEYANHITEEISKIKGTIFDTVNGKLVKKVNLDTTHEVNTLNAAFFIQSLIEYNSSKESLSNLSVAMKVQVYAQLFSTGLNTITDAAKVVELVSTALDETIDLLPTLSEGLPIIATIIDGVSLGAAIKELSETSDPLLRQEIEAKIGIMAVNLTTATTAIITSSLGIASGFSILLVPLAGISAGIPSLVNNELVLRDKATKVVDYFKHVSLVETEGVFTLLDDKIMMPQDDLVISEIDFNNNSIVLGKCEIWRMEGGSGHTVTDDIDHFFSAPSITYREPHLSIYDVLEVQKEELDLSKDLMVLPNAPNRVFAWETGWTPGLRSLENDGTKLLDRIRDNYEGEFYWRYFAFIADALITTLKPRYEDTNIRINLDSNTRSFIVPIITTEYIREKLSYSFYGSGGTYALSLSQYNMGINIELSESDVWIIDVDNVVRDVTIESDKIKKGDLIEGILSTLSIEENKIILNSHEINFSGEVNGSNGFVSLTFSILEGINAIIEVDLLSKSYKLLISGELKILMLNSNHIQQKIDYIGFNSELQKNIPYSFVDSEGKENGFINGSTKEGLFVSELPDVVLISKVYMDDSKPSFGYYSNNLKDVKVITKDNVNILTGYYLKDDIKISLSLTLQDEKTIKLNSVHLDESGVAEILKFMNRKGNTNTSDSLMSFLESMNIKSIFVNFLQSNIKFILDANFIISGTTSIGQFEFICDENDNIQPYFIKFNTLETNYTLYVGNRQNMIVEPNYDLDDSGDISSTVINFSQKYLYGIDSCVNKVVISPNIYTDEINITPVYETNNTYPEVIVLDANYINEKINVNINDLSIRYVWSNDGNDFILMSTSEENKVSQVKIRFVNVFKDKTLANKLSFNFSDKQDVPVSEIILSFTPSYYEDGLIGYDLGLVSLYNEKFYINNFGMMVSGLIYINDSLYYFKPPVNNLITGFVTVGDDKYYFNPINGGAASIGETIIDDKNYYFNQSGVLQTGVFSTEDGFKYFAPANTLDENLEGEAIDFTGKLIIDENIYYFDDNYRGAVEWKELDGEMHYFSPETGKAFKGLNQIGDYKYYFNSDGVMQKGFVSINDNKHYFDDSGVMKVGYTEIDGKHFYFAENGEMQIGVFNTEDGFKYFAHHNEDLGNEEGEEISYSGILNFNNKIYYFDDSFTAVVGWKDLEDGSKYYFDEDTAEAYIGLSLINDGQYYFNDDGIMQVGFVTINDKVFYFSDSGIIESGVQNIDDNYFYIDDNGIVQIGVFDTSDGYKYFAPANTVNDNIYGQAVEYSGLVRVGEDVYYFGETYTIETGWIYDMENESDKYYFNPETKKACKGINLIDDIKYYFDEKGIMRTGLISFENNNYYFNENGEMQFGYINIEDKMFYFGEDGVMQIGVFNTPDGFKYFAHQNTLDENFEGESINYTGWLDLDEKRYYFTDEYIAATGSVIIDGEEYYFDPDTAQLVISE
PrP 5UTR inh: inhibition of PrP 5' UTR reporter expression. cell-based PrP 5' UTR mRNA reporter, plate reader. inhibition, % (test concentration not listed). hit rate 0.35% among 340,000. AID 488862; in the data active = inhibition above about 52%
Mtb hypoxia rep: Mtb hypoxia fluorescent reporter inhibition; M. tuberculosis hypoxia-regulated fluorescent reporter, fluorescence; fluorescence inhibition, % (test concentration not listed); hit rate 0.1% among 300,000; AID 1159583; in the data active = fluorescence inhibition mostly above about 23%, no sharp cut-off; inactive = mostly below about 17%
Hits are given with their value; – = inactive; ? = inconclusive; · = not tested or not shown; + = active, no number; ! = repeats disagree. A selection: hits, their analogues and other compounds. The true share with any hit is near 1%.

SMILES | Mtb BioA inh | SSB-PriA inh | FadD28 binding | TcdB GH inh | PrP 5UTR inh | Mtb hypoxia rep
Fc1ccc(OCCn2cnc(Cl)c2Cl)cc1 | · | – | – | – | – | –
C#CCOCCOCCOCCNc1nc(N2CCN(C(=O)CCCCCCCCCCNC(=O)[C@H]([C@@H](C)CC)n3cc(CCCCN=C(N)N)nn3)CC2)nc(N2CCN(C(=O)CCCCCCCCCCNC(=O)[C@H](CO)n3cc(CCCCCN)nn3)CC2)n1 | – | 39.3 | – | · | – | ·
COC(=O)N1CCC(CNC(=O)c2cc3cccc(OC)c3o2)CC1 | · | – | · | · | · | ·
COc1ccc(NC(=O)Cc2csc(Nc3cccc(C(F)(F)F)c3)n2)cc1OC | · | 17 | · | · | · | ·
CCCCN1CCc2c(c3ccccc3n2Cc2ccccc2)C1 | – | – | – | – | – | –
Cc1ccc2oc(=O)n(Cc3ccccc3OC(C)C)c2c1 | – | – | – | · | – | –
COc1ccc(CCNC(=O)c2ccc3c(c2)OCCO3)cc1 | · | – | – | · | – | –
CCN(c1ccc(NC(=O)COC(=O)c2cc3ccccc3oc2=O)cc1)C(C)C | – | 54.1 | – | – | – | –
Cc1ccc(S(=O)(=O)Oc2ccccc2/C=N/Nc2ccc(C(=O)O)cc2)cc1 | – | – | 9.1 | – | – | ·
CC=Cc1ccc2n(c1=O)C[C@H]1[C@H](CO)[C@@H](C(=O)N3CCOCC3)[C@@H]2N1CC1CC1 (mixture of isomers) | – | · | · | – | · | ·
CC(C)(C)c1csc(NN=Cc2ccc(O)cc2)n1 | · | – | · | · | · | 34
COc1ccc(-c2nc(C#N)c(NCc3ccc(F)cc3)o2)cc1OC | – | – | 11.2 | · | – | –
OC(COc1ccc(C23CC4CC(CC(C4)C2)C3)cc1)C[N+]1(Cc2ccccc2)CCOCC1 (stereo unspecified) | · | 45 | · | · | · | ·
COc1cc(/C=C2\SC(N)=NC2=O)ccc1OCC(=O)Nc1ccc(C)cc1 | · | · | – | · | – | 53
CCOC(=O)CSC1=C(C#N)C(c2ccc(Cl)cc2)CC(=O)N1 (stereo unspecified) | – | – | – | – | – | –
O=C(C[C@@H]1CC[C@H]2[C@@H](COC[C@@H](O)CN2C(=O)c2ccccn2)O1)NC1CCC1 | – | · | · | 10.4 | · | ·
COc1ccc(-c2nc(C#N)c(N3CCCCC3)o2)cc1OC | · | 59.2 | · | · | · | ·
CCOC(=O)c1sc(=S)[nH]c1C | · | – | – | 12 | – | ·
CCNC(=O)C[C@H]1CC[C@@H]2[C@H](COc3ccc(NC(=O)c4ccc5c(c4)OCO5)cc3C(=O)N2C)O1 | – | · | · | 13 | · | ·
CCN(CC)CCOC(=O)c1ccc(NC(=O)CCCN2C(=O)/C(=C\c3cccs3)SC2=S)cc1 | – | 42 | – | – | – | –
COc1ccc(NC(=S)N=C(Nc2ccc(C)cc2)c2ccccc2)cc1 | · | 46 | · | · | · | ·
O=C(C[C@H]1CC[C@H]2[C@@H](COC[C@H](O)CN2C(=O)Nc2ccc(Cl)c(Cl)c2)O1)NCc1ccccc1 | – | · | · | – | · | ·
N#CC(C#N)=C(Nc1ccccc1)c1ccccc1 | – | – | – | – | – | –
N#Cc1nc(-c2ccc(F)cc2)oc1N1CCCCCC1 | · | 112.2 | · | · | · | ·
CN(CC(=O)Nc1ccccc1Br)C(=O)c1ccccc1Sc1ccccc1C#N | – | – | – | – | – | 25
SMILES | Mtb BioA inh | SSB-PriA inh | FadD28 binding | TcdB GH inh | PrP 5UTR inh | Mtb hypoxia rep
O=C(CC1OC(=O)c2ccccc21)NNC(=O)c1ccc(F)cc1 (stereo unspecified) | – | – | · | – | – | –
O=[N+]([O-])c1ccccc1N=Nc1ccc(O)cc1 | · | 42.9 | – | – | – | –
CCCC1Oc2ccccc2C(=O)N(CC(=O)c2ccc(F)cc2)C1=O (stereo unspecified) | · | 54 | · | · | · | ·
O=C1c2ccccc2C(=O)N1CCCCN(C(=O)c1ccc([N+](=O)[O-])o1)c1ccc(Cl)cc1 | · | 40 | · | · | · | ·
O=C(c1csc(Nc2ccccc2)n1)N1CCN(Cc2ccc3c(c2)OCO3)CC1 | · | + | · | · | · | ·
Cc1c(NC(=S)NC(=O)CC(C)C)c(=O)n(-c2ccccc2)n1C | · | – | – | – | – | –
CSc1ccccc1C(=O)Nc1nnc(Cc2cccs2)o1 | · | 45.0 | · | · | · | ·
O=c1c2ccccc2oc2cc(NCCCN3CCOCC3)ccc12 | – | – | – | – | – | –
COc1ccc(C(NC(=O)c2ccco2)c2ccc(OC)c(OC)c2)cc1OC | – | – | – | – | – | –
Cc1ccc(-c2cnc3c(c2)C(=O)N([C@H](C)CO)C[C@@H](C)[C@@H](CN(C)C(=O)c2ccc(F)cc2)O3)cc1 | – | · | · | – | · | ·
O=C(CSc1n[nH]c(-c2ccccn2)n1)NC1CC2CCC1C2 (stereo unspecified) | · | 99.0 | · | · | · | ·
CCCCOC(=O)NC1CCc2cc(OC)c(OC)c(OC)c2-c2ccc(SC)c(=O)cc21 (stereo unspecified) | · | – | – | – | – | ·
O=C(CNS(=O)(=O)c1ccccc1)N/N=C/c1ccc(O)cc1 | · | · | – | 13.8 | – | ·
CC1=NN(c2ccc([N+](=O)[O-])cc2)C(=O)C1 | – | – | 14 | – | – | –
CC(Cc1ccc(O)cc1)NCC(O)c1ccc(O)c(O)c1 (stereo unspecified) | – | · | 8.2 | – | · | ·
CC1(C)CC(=O)C(C=Nc2ccc(N)cc2)=C(O)C1 | · | – | – | 12.8 | – | –
O=C(NCCS(=O)(=O)NCCc1ccccc1)c1ccc2c(c1)OCO2 | – | – | – | – | – | –
COP(=O)(OC)c1nc(-c2ccc(C)cc2)oc1N1CCCCC1 | · | 50.6 | – | – | – | –
COC(=O)c1cn(NC(=O)c2ccc([N+](=O)[O-])c(C)c2)c(=O)c2ccccc12 | · | – | ? | – | – | –
O=C(Nc1nc(-c2ccccn2)cs1)c1ccc(N2C(=O)CCC2=O)cc1 | · | – | · | · | · | ·
CN1CCC(N(C)C(=O)COc2ccc(S(=O)(=O)N3CCOCC3)cc2)CC1 | – | – | – | – | – | –
O=C(NCCO)C(=O)NCC1CCCN1S(=O)(=O)c1cccs1 (stereo unspecified) | – | – | – | – | – | –
CC1CC(=NNc2ccc([N+](=O)[O-])cc2[N+](=O)[O-])CC(C)(C)C1 (stereo unspecified) | · | – | · | · | · | –
CN(C)S(=O)(=O)c1cc(NC(=O)CSc2ncc(C(F)(F)F)cc2Cl)ccc1Cl | · | – | 12.6 | · | – | –
CCCOc1ccc(-c2nc(C#N)c(N3CCCC3)o2)cc1 | · | – | · | · | · | ·
SMILES | Mtb BioA inh | SSB-PriA inh | FadD28 binding | TcdB GH inh | PrP 5UTR inh | Mtb hypoxia rep
O=C(CCC(=O)N1CCSc2ccccc21)Nc1ccc(F)cc1 | – | – | – | – | – | –
CN1C(=O)c2cc(NC(=O)c3cccc(F)c3)ccc2OC[C@H]2O[C@@H](CC(=O)NCC3CCCCC3)CC[C@@H]21 | – | · | · | – | · | ·
Cc1ccnc(Nc2ccc(NCCNC(=O)Nc3cccc(C(F)(F)F)c3)nn2)c1 | · | 32.0 | · | · | · | ·
O=C(Nc1nnc(C2CCCO2)s1)c1ccccn1 (stereo unspecified) | · | 110.0 | · | · | · | ·
Cc1cccc(OCCn2cnc(Cl)c2Cl)c1 | – | 40 | – | – | – | –
CCCC#Cc1ccc([C@@H]2[C@@H](CO)N3CCCCN(C(=O)Cc4ccccn4)C[C@H]23)cc1 | – | · | · | – | · | ·
COc1cccc(NC(=O)c2cc([N+](=O)[O-])ccc2N2CCN(C)CC2)c1 | · | – | – | – | – | –
COc1cc(OC)cc(C(=O)Nc2ccc(Cn3ccnc3)cc2)c1 | – | – | – | – | – | –
CC(Sc1nc(N)cc(=O)[nH]1)C(=O)NCC(=O)Nc1ccc(F)c(F)c1F (stereo unspecified) | – | – | – | 11 | – | –
O=C(Nc1ccc2ccccc2c1)c1cccnc1 | – | – | – | · | – | ·
Cc1ccc(N(CCCCN2C(=O)c3ccccc3C2=O)C(=O)c2cccs2)cc1 | – | 66 | – | · | – | ·
O=S1(=O)CC(N2CCN(CCO)CC2)CN1CCc1ccccc1 (stereo unspecified) | – | · | – | – | · | ·
O=C(COC(=O)c1ccc(O)cc1O)Nc1nnc(-c2ccccc2)o1 | – | 57 | – | – | – | –
O=C(c1ccc2c(c1)OCO2)N1CC2(C1)[C@@H](c1ccccc1)[C@H](CO)N2C(=O)C1CCC1 | · | · | · | – | · | ·
COc1ccc(NC(=O)c2csc(Nc3ccc(OC(F)F)cc3)n2)c(OC)c1 | · | – | · | · | · | ·
Cn1nc(C2CCN(Cc3ccccn3)CC2)n(-c2ccccc2)c1=O | · | – | · | · | · | ·
